Data reported in PubChem BioAssay AID1467 (National Center for Advancing Translational Sciences (NCATS), 2008).
In all, about 230,000 compounds went through this assay and fewer than 10 were called active. The call rests on the fitted dose curve; in most records, active means well fitted curve in the direction sought with a large enough effect; inconclusive means small, poorly fitted or top-dose-only effect, or effect the other way, or another doubt; inactive means no such curve, though single readings can be large or run the other way. These entries were drawn from the full list.

Target: Alpha-galactosidase A (Homo sapiens) (UniProt P06280)
Assay: qHTS Assay for Inhibitors of Human alpha-Galactosidase at pH 4.5.
Settings: purified enzyme, 4-MU-alpha-Gal fluorescence; series mostly up to 105 µM
Source text: NIH Chemical Genomics Center [NCGC]
NIH Molecular Libraries Probe Production centers Network [MLPCN]
Assay Submitter (PI): Wei Zheng
Alpha-galactosidase is a homodimeric glycoprotein that hydrolyzes the terminal alpha-galactosyl moieties from glycolipids and glycoproteins. Deficiency of this enzyme results in Fabry Disease with progressive accumulation of globotriaosylceramide and other glycosphingolipids in vascular endothelial cells that causes renal failure, myocardial infarction and stroke, and premature death in patients. It has been reported that the improper folding and trafficking of alpha-galactosidase resulting from the genetic mutations may account for a significant numbers of Fabry patients. […] We optimized this alpha-galactosidase assay in 1536-well plate format for identifying the novel small molecule inhibitors with the structures other than the sugar analogs in order to develop the new pharmacological chaperones. Although this assay has the same protocol as PubChem AID 992, this is a separate project and, therefore, is published as a separate assay
NCGC Assay Protocol Summary:
This is a fluorogenic enzyme assay with 4-Methylumbelliferyl alpha-D-galactopyranoside as the substrate and human […] as the enzyme preparation. Upon the hydrolysis of this fluorogenic substrate, the resulting product, […]. 4-Methyllumbelliferone, can be excited at 365 nm and emits at 440 nm. This fluorescence which can be detected by a standard fluorescence plate reader. Data were normalized to the controls for basal activity (without enzyme) and 100% activity (with enzyme). In the AC50 values were determined from concentration-response data modeled with the standard Hill equation.
Assay buffer: 50 mM citric acid (titrated with potassium phosphate to pH 4.5), 0.005% Tween-20, pH 4.5. (pH 4.5 is an optimal condition for this enzyme assay)
1536-well assay protocol for the human alpha-galactosidase:
(1) Add 2 ul/well of enzyme (12 nM final)
(2) Add 23 nL compounds in DMSO solution. The final titration was 0.7 nM to 77 uM.
(3) Add 1 ul of substrate (400 uM final)
(4) Incubate at room temperature for 20 min.
(5) Add 2 ul stop solution (1M NaOH and 1M Glycine mixture, pH 10)
(6) Detect the assay plate in a ViewLux plate reader (PerkinElmer) with Ex=365 nm and Em=440nm.
Keywords: MLSMR, MLPCN, NIH Roadmap, qHTS, NCGC, : Alpha-galactosidase, Fabry Disease, pharmacological chaperone, chaperone therapy

Alpha-galactosidase A (Homo sapiens), sequence (P06280 whole entry, looked up): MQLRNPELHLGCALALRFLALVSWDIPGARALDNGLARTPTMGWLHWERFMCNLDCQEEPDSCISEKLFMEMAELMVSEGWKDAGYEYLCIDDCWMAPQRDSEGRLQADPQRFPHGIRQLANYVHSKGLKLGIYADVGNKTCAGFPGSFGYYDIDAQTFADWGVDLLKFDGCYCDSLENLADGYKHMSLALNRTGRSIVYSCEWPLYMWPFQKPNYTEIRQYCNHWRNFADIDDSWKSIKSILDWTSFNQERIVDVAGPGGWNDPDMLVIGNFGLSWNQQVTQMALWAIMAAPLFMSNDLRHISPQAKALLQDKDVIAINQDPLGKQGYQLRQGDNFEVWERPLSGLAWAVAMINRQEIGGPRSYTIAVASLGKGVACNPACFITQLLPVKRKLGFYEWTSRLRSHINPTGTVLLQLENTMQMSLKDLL

Activity change, negative = inhibition, inactive:
O=C(Nc1ccc(Br)cn1)C1CCN(S(=O)(=O)c2cccs2)CC1
Cc1c(/C=N\NC(=O)c2cc3ccccc3o2)c2ccccc2n1C
Nc1cccc(S(=O)(=O)Nc2ccc(SC(F)F)cc2)c1
COc1ccc(-n2cc(CNC3CCOCC3)c(-c3cccc(F)c3)n2)cc1
Cc1cc(NC(=O)CSCc2nc(-c3cccc(Cl)c3)oc2C)no1
CCCCC/C=C\C[C@H](O)/C=C/C=C/C=C/[C@@H](O)CCCC(=O)O
N#CCSc1nn(-c2ccc(F)cc2)c(=S)s1
Cc1nnc(NC(=O)CCC(=O)N2CCC(C)CC2)s1
CCCNC(=O)c1c(Cl)cnn1-c1ccc(C)cc1
COC(=O)C/C=C/[C@@H](C)[C@H](NC(=O)OCC(Cl)(Cl)Cl)c1ccccc1
CC1(OC(=O)c2ccc(Cl)nc2)C(=O)Cc2cc(-c3ccsc3)ncc2C1=O (centres undefined)
CC(=O)c1ccc(N2CCN(CC(=O)Nc3ccccc3N3CCOCC3)CC2)cc1
CCCc1ccc(OCc2ccc(C(=O)N/N=C/c3cccc([N+](=O)[O-])c3)o2)c(OC)c1
C/C=C1\C2C=C(C)CC1(N)c1ccc(=O)[nH]c1C2 (centres undefined)
CCOC(=O)C1=C(O)/C(=C/c2cc(C)n(-c3ccccc3)c2C)N=C1C
CC[C@H](C)[C@@H](NC(=O)O[C@@H]1C(=O)c2cc(OC)ccc2O[C@H]1c1cccc(OC)c1)C(=O)OC
Cc1cc(C)cc(C(=O)NCC(=O)OCC(=O)N2CCCCC2)c1
O=C(CN1CCCCCC1)NCCN1C(=O)S/C(=C\c2ccccc2Cl)C1=O
Cc1ccccc1-c1ccc(C(=O)O)s1
Cc1nc(-c2ccccc2)sc1-c1nnc(C2CC2)o1
O=c1c(O)c(Br)ccc2c(Br)c(O)c(O)c(O)c12
O=C(CSc1nc2ccccc2o1)N/N=C/c1ccccc1C(=O)O
COc1cc(/C=C(/NC(=O)c2ccccc2)C(=O)Nc2cccc(O)c2)c([N+](=O)[O-])cc1OC
CN(CCc1cnn(C)c1)Cc1cn(C)nc1-c1ccccc1F
CC1=C2[C@@H](O)[C@H]([C@@H](C)C(=O)NCCC(C)C)CC[C@@]2(C)C=CC1=O
CC/C=C\C/C=C\C/C=C\C/C=C\C/C=C\C/C=C\CCC(=O)NC(C)C(=O)O (centres undefined)
CCn1c(COc2c(C)cccc2C)nnc1SCc1nc2ccccc2c(=O)[nH]1
Cc1ccnc(NC(=O)CCC(=O)N(CC(=O)NCc2ccccc2)Cc2ccco2)c1
Cc1nc2c(ncn2-c2ccccc2)c(=O)n1NC(=O)CN1CCCC1
CC(=O)Nc1sc2c(c1C(c1cccc(F)c1)N1CCN(CCO)CC1)CCCC2 (centres undefined)
CCCCC[C@H](O)/C=C/[C@@H]1[C@@H](CC(=O)CCC(=O)O)[C@@H](O)C[C@H]1O
O=C1C=C(c2ccccc2)CCC1
COc1ccc(NC(=O)C2CCC(CNc3c(N4CCCCC4)c(=O)c3=O)CC2)c(OC)c1 (centres undefined)
COc1ccc(N2CCN(Cc3nnc(-c4ccccc4)o3)CC2)cc1
CC/C=C\C/C=C\C/C=C\C/C=C\C/C=C\C/C=C\CCC(=O)NCCc1ccc(O)c(O)c1
CCOC(=O)C1=NO[C@@]2(C=C(Br)C(=O)[C@H]3O[C@H]32)C1
C=CCn1c(CCNC(=O)c2cccs2)n[nH]c1=S
Cc1ccccc1NC(=O)c1ccc(COc2ccc3c(C)cc(=O)oc3c2)cc1
COC(=O)Cc1ccc(Oc2ncc(C(F)(F)F)cc2Cl)cc1
CONc1nc2nonc2nc1NOC
CCCCCCCCCCCCC(NC(C)=O)(C(=O)OCC)C(=O)OCC
CCN(CC)CC(=O)Nc1sc2c(c1C(=O)c1ccccc1C)CCC2
CCCCNC(=O)C1CCCN(S(=O)(=O)c2ccc(S(=O)(=O)NCC(C)C)cc2)C1 (centres undefined)
CCOc1cc(NC(=O)CCl)c(OCC)cc1NC(C)=O
CCn1c(CN2C(=O)CSc3ccccc32)n[nH]c1=S
CCOC(=O)N1CCN(c2cc(C)c([N+](=O)[O-])cc2F)CC1
Cc1noc(C)c1C(=O)N(CC(=O)NC1CCCC1)Cc1ccccc1F
CC(C)Oc1ccc(CCc2nnc(SCC(=O)O)n2-c2ccccc2)cc1
Cc1ccccc1CSc1nnc(CCCCCNC(=O)OC(C)(C)C)o1
Cc1ccccc1CCN(CC(=O)NC1CCCCC1)C(=O)c1csnn1
CCc1c(O)nc(SCC(=O)Nc2ccccc2)n(C(C)CC)c1=O (centres undefined)
COc1ccc(NC(=O)c2ccccc2[N+](=O)[O-])cc1OC
CC(C)(C)c1nnc(NC(=O)C2c3ccccc3Oc3ccccc32)s1
O=C(Nc1ccc(N2CCOCC2)nc1)c1c(F)cccc1F
COc1ccc(/C=C/CN2CCCC(C(=O)c3cc(F)ccc3F)C2)cc1 (centres undefined)
Cc1cccc(CN2CCN(Cc3cnn(-c4ccccc4F)c3)CC2CCO)n1 (centres undefined)
CCCCc1ccc(NC(=S)NCCCN2CCOCC2)cc1
C=CCC(C)(O)c1ccco1 (centres undefined)
COc1c(O)cc2oc(-c3ccc(O)c(O)c3)cc(=O)c2c1O
O=C1OCCN1C(=O)[C@H]1[C@H](c2ccc(F)cc2)C(c2ccccc2)=NN1c1ccc(Br)cc1
C=C(C)C(=O)c1ccc(F)cc1
CC(C)(C)OC(=O)NCCCCC1=CC2=CC(=O)C(C)(OC(=O)c3cccs3)C(=O)C2=CO1 (centres undefined)
C=C(C(C)=O)C(O)c1cccs1 (centres undefined)
COc1ccc(C(=O)OCC(=O)NC(=O)CCSc2ccccc2)cc1
Cc1ccc(N2C(=O)C(CC(=O)Nc3cccc(F)c3)N(CCc3ccncc3)C2=O)cc1 (centres undefined)
CCCCCCCCn1c2c(c(=N)c3c1CCC3)CCCC2
CN(c1ccc2nc3ccccc3c(=O)n2n1)C1CCCCC1
Cc1ccc(Nc2nc(N)nc(CN3CCN(Cc4ccccc4)CC3)n2)cc1Cl
Cc1ccc(NC(=O)c2csc3c2CCCC3)cc1
